This passage reports Percent Effect results from ChEMBL document CHEMBL3988442, “University of Dundee, Small-Polar-MMV Screening Library” (2021).

For some of these results: Measured potencies and affinities stand elsewhere.

Design in all cases: scale not given: direction of the effect not stated beside the values
Assay [1] has as its target Protein translocase subunit SecA (Escherichia coli (strain K12)) (UniProt P10408). The assay can be described thus: Assay to Identify E. coli SecA ATPase Inhibitors. It counts as functional. Particulars: 30 µM.
In assay [2] the target is T1, Ubiquitin-activating enzyme e1, putative (Leishmania donovani (strain BPK282A1)) (UniProt E9BSI1).
T1 sequence (whole entry): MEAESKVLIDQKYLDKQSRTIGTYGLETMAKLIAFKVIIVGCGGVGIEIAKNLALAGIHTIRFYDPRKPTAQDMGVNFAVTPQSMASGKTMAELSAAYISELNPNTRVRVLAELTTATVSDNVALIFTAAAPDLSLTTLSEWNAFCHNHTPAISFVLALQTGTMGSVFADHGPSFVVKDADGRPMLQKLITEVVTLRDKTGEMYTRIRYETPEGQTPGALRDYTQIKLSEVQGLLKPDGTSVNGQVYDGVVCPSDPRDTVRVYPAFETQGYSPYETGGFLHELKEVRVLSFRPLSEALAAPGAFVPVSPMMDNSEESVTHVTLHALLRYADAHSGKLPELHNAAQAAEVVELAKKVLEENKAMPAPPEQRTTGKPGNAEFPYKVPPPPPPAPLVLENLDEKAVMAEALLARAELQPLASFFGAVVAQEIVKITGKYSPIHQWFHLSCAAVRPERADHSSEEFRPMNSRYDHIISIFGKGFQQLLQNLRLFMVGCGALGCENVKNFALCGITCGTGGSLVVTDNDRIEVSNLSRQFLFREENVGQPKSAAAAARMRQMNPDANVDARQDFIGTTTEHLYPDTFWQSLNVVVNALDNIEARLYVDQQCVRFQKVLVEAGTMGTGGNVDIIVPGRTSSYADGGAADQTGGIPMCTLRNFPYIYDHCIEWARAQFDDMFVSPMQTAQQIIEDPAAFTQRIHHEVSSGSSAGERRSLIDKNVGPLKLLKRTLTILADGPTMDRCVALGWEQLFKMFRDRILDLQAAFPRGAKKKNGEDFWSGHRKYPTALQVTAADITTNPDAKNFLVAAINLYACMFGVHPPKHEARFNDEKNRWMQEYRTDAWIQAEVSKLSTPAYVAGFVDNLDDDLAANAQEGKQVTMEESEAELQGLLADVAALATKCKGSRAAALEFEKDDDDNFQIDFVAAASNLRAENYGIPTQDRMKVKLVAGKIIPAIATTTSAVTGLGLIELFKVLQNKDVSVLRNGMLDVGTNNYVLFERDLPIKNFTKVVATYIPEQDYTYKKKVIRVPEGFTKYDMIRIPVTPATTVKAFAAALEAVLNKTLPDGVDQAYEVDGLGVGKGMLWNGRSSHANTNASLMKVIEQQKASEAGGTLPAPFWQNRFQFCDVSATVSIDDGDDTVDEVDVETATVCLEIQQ
The assay can be described thus: Leishmania donovani Ubiquitin Activating Enzyme (LdE1). It counts as functional. Particulars: 30 µM.

The target of assay [3] is AMP-activated protein kinase, AMPK (Homo sapiens) (UniProt P54646+O43741+P54619+Q9UGJ0+Q9Y478+Q13131+Q9UGI9). The assay can be described thus: AMP-dependent Kinase enzyme assay. An in vitro enzyme assay that detects ADP turnover that is directly proportional to AMPK activity. This uses naive AMPK that is activated during the assay with MK-8722. It counts as functional. Particulars: 30 µM.

Assay [4] concerns the target Sialic acid-binding Ig-like lectin 9 (Homo sapiens) (UniProt Q9Y336). The assay can be described thus: Hs-Siglec9 ALPHAscreen SOP 20170721. Conditions: 10 µM. (Alpha assays give light when donor and acceptor beads are brought close together.)
Another assay has as its system Trypanosoma cruzi. The assay can be described thus: Trypanosoma cruzi phosphomannomutase and mannose-1-phosphate guanylyltransferase assay. Particulars: 10 µM. Type of assay: functional.
Assay [5] addresses T2, Arginase-2, mitochondrial (Homo sapiens) (UniProt P78540).
T2 sequence (whole entry): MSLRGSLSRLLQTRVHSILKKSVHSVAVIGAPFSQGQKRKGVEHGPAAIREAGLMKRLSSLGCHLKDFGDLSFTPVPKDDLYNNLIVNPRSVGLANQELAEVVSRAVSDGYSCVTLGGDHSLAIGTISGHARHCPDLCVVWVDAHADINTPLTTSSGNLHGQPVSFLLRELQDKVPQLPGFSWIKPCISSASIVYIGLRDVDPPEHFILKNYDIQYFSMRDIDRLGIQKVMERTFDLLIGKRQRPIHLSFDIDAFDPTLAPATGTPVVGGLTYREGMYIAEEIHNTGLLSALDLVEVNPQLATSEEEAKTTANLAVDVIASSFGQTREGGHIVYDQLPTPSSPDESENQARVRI
The assay can be described thus: in vitro enzyme assay to detect the production of urea directly proportional to the activity of Arginase II. Note: in the data most compounds retested in dose-response had high values. It counts as functional. Particulars: 33.3 µM.

Assay [6] addresses T3, Proteasome subunit beta (Trypanosoma cruzi) (UniProt O96673).
T3 sequence (whole entry): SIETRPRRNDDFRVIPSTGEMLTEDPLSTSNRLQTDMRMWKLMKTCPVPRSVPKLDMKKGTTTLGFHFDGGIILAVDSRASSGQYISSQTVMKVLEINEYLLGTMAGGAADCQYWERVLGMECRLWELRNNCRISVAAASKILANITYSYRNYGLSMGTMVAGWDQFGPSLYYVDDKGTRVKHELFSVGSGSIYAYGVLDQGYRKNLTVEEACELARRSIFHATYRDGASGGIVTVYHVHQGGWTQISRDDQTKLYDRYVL
The assay can be described thus: Trypanosoma cruzi proteasome chymotrypsin-like activity (TcProtChymo) assay. Note: in the data most compounds retested in dose-response had high values. Conditions: 9.37 µM. Type of assay: functional.

The species entered for another assay is Homo sapiens. The assay can be described thus: To identify inhibition of the IFN signalling (Jak-Stat) pathway via expression of an eGFP reporter gene under the control of an IFN-stimulated response element (ISRE) containing MxA promoter. Type of assay: functional. Particulars: 30 µM.
In assay [7] the target is T4, Tyrosyl-tRNA synthetase, putative (Trypanosoma cruzi (strain CL Brener)) (UniProt Q4DSP6).
T4 sequence (whole entry): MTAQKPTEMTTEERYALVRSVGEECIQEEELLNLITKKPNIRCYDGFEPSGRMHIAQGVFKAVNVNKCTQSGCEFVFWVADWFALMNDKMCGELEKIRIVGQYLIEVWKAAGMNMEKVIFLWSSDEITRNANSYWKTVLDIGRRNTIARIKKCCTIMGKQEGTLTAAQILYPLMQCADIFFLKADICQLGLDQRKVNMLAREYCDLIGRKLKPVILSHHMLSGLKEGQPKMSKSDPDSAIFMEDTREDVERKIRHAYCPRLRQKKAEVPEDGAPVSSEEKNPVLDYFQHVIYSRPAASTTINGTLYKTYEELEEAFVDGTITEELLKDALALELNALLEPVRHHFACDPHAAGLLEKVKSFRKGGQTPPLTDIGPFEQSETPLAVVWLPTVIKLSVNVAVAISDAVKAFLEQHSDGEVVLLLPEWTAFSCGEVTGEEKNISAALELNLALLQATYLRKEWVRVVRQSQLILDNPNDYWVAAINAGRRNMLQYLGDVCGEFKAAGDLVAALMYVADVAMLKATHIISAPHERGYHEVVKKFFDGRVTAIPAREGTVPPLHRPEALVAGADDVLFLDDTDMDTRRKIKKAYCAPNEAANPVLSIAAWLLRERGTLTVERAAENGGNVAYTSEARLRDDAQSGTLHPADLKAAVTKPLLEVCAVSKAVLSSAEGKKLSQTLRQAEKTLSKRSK
Description: Trypanosoma cruzi tyrosyl tRNA synthetase (TcYRS) _High Tyrosine SOP. Note: in the data most compounds retested in dose-response had high values. It counts as functional. Conditions: 30 µM.

The target of assay [8] is T4, Tyrosyl-tRNA synthetase, putative (Trypanosoma cruzi (strain CL Brener)). The assay can be described thus: Trypanosoma cruzi tyrosyl tRNA synthetase (TcYRS) SOP. Type of assay: functional. Particulars: 30 µM.
The target of assay [9] is Chromo domain-containing protein 1 (Saccharomyces cerevisiae (strain ATCC 204508 / S288c) (Baker's yeast)) (UniProt P32657). The assay can be described thus: ScCHD-1 Enzyme Inhibition Assay. Note: in the data most compounds retested in dose-response had high values. It counts as functional. Conditions: 30 µM.
Chromo domain-containing protein 1 (Saccharomyces cerevisiae (strain ATCC 204508 / S288c) (Baker's yeast)), sequence (P32657 whole entry, the tested form may be a part): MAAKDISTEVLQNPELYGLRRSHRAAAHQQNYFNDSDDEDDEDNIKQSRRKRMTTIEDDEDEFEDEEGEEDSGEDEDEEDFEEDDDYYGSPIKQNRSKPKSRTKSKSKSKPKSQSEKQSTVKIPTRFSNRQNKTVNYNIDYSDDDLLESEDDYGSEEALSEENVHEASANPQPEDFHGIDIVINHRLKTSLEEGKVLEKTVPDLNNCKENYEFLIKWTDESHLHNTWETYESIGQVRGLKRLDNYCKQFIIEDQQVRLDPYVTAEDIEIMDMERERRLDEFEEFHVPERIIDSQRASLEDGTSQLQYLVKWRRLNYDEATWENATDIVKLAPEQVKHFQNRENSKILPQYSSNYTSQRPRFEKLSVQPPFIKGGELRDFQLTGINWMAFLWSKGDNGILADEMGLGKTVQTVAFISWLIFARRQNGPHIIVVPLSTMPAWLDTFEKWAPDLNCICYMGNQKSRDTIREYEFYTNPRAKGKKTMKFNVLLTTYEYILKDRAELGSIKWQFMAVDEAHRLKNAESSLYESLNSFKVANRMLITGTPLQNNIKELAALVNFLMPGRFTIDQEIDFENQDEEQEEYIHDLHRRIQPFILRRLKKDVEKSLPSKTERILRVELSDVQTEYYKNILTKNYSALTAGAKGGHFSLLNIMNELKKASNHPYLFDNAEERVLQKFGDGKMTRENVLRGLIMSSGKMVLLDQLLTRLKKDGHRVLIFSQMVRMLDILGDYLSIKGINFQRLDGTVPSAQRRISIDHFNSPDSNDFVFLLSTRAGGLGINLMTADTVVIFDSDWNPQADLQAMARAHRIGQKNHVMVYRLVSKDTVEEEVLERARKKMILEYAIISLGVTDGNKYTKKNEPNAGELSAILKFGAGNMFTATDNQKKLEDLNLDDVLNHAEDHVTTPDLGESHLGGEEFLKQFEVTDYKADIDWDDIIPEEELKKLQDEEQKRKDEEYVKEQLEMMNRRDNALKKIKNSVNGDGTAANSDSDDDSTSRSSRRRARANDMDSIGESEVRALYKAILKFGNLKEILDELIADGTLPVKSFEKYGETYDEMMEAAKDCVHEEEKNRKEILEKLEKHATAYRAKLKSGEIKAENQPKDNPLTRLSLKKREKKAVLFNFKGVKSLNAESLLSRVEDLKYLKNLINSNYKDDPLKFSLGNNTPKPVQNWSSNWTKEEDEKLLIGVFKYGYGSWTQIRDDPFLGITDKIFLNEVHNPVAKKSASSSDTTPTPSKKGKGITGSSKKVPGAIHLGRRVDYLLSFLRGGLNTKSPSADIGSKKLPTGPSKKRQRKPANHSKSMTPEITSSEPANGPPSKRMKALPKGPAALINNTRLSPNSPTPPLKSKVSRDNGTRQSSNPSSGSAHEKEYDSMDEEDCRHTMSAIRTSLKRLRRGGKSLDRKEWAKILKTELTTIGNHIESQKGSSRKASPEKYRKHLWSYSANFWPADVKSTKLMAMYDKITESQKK

Protein translocase subunit SecA (Escherichia coli (strain K12)), sequence (P10408 whole entry): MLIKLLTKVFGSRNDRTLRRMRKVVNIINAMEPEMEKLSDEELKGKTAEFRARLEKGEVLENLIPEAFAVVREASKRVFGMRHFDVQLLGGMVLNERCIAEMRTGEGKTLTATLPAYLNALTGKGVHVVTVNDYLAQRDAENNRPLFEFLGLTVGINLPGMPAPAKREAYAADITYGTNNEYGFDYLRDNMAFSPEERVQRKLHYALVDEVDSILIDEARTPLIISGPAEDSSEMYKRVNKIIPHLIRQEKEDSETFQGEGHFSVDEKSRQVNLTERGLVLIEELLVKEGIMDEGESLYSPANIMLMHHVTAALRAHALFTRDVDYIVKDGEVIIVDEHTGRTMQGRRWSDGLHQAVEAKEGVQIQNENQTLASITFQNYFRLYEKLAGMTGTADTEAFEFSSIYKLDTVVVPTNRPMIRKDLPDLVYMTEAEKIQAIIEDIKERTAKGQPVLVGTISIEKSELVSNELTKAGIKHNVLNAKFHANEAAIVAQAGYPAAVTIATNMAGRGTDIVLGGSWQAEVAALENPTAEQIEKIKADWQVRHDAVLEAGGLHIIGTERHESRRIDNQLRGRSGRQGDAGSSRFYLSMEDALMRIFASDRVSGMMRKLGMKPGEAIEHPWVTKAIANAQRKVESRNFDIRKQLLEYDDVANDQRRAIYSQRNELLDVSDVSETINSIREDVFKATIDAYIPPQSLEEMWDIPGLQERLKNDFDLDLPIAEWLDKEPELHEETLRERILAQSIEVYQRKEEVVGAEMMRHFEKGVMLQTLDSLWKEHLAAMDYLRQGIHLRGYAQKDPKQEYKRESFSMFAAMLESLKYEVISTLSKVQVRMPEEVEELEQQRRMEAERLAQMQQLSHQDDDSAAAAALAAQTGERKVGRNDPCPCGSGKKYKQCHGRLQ
Sialic acid-binding Ig-like lectin 9 (Homo sapiens), sequence (Q9Y336 whole entry): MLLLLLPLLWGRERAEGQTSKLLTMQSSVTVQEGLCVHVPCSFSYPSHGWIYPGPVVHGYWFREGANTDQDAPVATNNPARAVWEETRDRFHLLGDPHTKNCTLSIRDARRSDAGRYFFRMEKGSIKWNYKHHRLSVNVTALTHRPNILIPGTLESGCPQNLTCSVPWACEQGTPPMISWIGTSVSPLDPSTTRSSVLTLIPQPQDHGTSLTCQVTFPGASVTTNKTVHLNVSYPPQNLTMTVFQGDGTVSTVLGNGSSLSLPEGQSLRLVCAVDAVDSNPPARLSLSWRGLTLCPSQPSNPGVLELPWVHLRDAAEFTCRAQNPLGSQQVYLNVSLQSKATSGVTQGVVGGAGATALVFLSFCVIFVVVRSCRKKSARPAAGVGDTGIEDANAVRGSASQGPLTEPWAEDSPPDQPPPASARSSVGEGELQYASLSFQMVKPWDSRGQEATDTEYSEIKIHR

In the case of `CCOCC1CN(C(=O)c2cccn2C)Cc2cnn(CC3CC3)c21` (stereo unspecified), the Percent Effect in assay [1] was -4.01%; in assay [2], 5.2%; in [3] it was -0.603%; in [4], 8.24%; in the assay on Trypanosoma cruzi it was 0.69%; in assay [5], -12.3%. The Percent Effect is 3.48% in assay [6]; 6.88% in the assay filed under Homo sapiens; 11.6% in assay [7]; 16.7% in assay [8]; -8.59% in [9].

As for `CC(N(C)Cc1nc2c(cnn2C)c(=O)[nH]1)C(C)(C)C` (stereo unspecified), the Percent Effect in assay [1] is -4.87%; in assay [2], 13.5%; in assay [3], -4.12%; in assay [4], 2.57%; with Trypanosoma cruzi, -10.1%; in assay [5] it was 2.03%. Also, the Percent Effect in assay [6] is 7.72%; in the assay filed under Homo sapiens it was 24.6%; in assay [7], -1.98%; in assay [8], 3.66%; in assay [9], -4.7%.

Regarding `Cc1nc(CNC(C)c2ccc(OCC(=O)NC3CC3)cc2)cs1` (stereo unspecified), the Percent Effect in assay [1] was -1.09%; in assay [2] it was 19%; in [3], -0.957%; in assay [4], -2.32%; in the assay with Trypanosoma cruzi it was -2.15%; in [5], -8.82%. Besides, the Percent Effect was 23.8% in assay [6]; 3.09% in the assay listed under Homo sapiens; 4.17% in [7]; -48.1% in [8]; -24.3% in assay [9].

Regarding `COc1ccc(C(CO)NC(=O)Nc2cccnc2)cc1` (stereo unspecified), the Percent Effect in assay [1] was -4.93%; in assay [2], -2.7%; in [3], -0.874%; in [4], 3.21%; in the assay on Trypanosoma cruzi, -3.86%; in assay [5], -3.81%. In addition, the Percent Effect in assay [6] is 10.9%; in the assay filed under Homo sapiens it was 10.2%; in assay [7] it was -0.529%; in assay [8], -4.88%; in assay [9], -2.24%.

As for `Cc1ncc(CNCC2CCCN2c2cccnn2)s1` (stereo unspecified), the Percent Effect in assay [1] is 0.235%; in [2], 8.86%; in assay [3], -1.3%; in assay [4], -1.84%; in the assay with Trypanosoma cruzi, 3.79%; in [5], 5.38%. Further, the Percent Effect was 15.9% in assay [6]; 22.7% in the assay filed under Homo sapiens; 9.38% in assay [7]; 12.7% in assay [8]; -17.8% in assay [9].

In the case of `OCCC1CN(C2CCC2)CCN1C1CCCC1` (stereo unspecified), the Percent Effect in [1] is -3.14%; in [2], -1.39%; in assay [3], -6.25%; in [4], -1.98%; in the assay with Trypanosoma cruzi, 7.87%; in assay [5], -1.77%. The Percent Effect in [6] is 2.28%; in the assay filed under Homo sapiens it was -37%; in assay [7] it was 1.05%; in assay [8] it was 7.69%; in assay [9], 3.1%.

Consider `O=C(Nc1ccc(F)cc1F)Nc1c[nH]c(=O)[nH]c1=O`, for which the Percent Effect is 0.161% in assay [1]; 10.4% in assay [2]; 5.76% in assay [3]; -2.96% in [4]; -5.03% in the assay on Trypanosoma cruzi; 0.645% in [5]. For the same compound, the Percent Effect in assay [6] is 6.09%; in the assay filed under Homo sapiens it was 8.21%; in assay [7], -1.06%; in [8], 3.85%; in assay [9], -9.44%.

Turning to `CC(C)NC(=O)C1CN(C(=O)c2ccc(F)cc2)CC12CCOCC2` (stereo unspecified), the Percent Effect in assay [1] is -0.326%; in assay [2], 6.67%; in [3] it was 1.28%; in assay [4], -10.8%; with Trypanosoma cruzi, -11.8%; in assay [5] it was -7.22%. For the same compound, the Percent Effect in assay [6] was 17.4%; in the assay filed under Homo sapiens, -8.73%; in assay [7] it was 1.06%; in assay [8] it was 2.56%; in assay [9], -10.5%.

For the compound `Cc1cnn(CCNCc2ccc(OCC(N)=O)cc2)c1`, the Percent Effect was -7.27% in [1]; 5.33% in [2]; -3.69% in assay [3]; 3.41% in assay [4]; 3.8% with Trypanosoma cruzi; 5.21% in [5]. Also, the Percent Effect is 4.36% in assay [6]; -9.67% in the assay listed under Homo sapiens; 3.83% in assay [7]; 8.64% in [8]; -7.44% in assay [9].

Take `CCc1ccc(S(=O)(=O)Nc2cc(OC)c(OC)cc2C(=O)O)s1`: the Percent Effect in [1] was -4.39%; in [2], 13.2%; in assay [3], 5.52%; in [4], -13.6%; with Trypanosoma cruzi it was -8.12%; in assay [5], 2.16%. Also, the Percent Effect in [6] is 8.54%; in the assay filed under Homo sapiens, 8.65%; in assay [7], -7.39%; in assay [8], -1.24%; in assay [9], -5.49%.

For `CC(C)(C)c1ncc2c(n1)CN(C(=O)c1ccncc1)C2`, the Percent Effect in [1] was -2.88%; in [2], 5.48%; in [3], -0.32%; in assay [4] it was 6.45%; with Trypanosoma cruzi, -3.57%; in [5] it was -3.19%. Moreover, the Percent Effect is 17.7% in [6]; -6.92% in the assay filed under Homo sapiens; 9.38% in assay [7]; 16.1% in [8]; -0.422% in [9].
